“And” between values parts separate entries of the source, which are not always exact repeats. Equal entries are not always repeated. In all, about 5,500 compounds went through this assay and about 2,000 (36%) were called active. Not shown: some 18% with an inconclusive outcome. No stated cut-off is given here; in the data, active means normalized growth mostly below about 0.91 (no sharp cut-off); inconclusive means no clear call, values can overlap the other calls; inactive means mostly above about 0.92. Some of the results follow.
Test: chemical genetic growth profiling, strain panel (AID 1159580);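 further: tested at 20 µM; growth read once vehicle control cultures reached saturation at 30 °C; 1 = growth at the plate median or of vehicle wells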
Settings: S. cerevisiae deletion strains, growth OD

Measured: normalized growth

Cc1occc(=O)c1O
inactive: locus YAL021C, strain ccr4, stronger effect = lower value 0.964 | locus YAL026C, strain drs2, stronger effect = lower value 0.972 | locus YAL030W, strain snc1, stronger effect = lower value 0.949 | locus YBL061C, strain skt5, stronger effect = lower value 0.969 | locus YBR009C, strain hhf1, stronger effect = lower value 0.984 | locus YBR021W, strain FUR4, stronger effect = lower value 1 | locus YBR023C, strain chs3, stronger effect = lower value 0.976 | locus YBR171W, strain sec66, stronger effect = lower value 0.975 | locus YBR229C, strain ROT2, stronger effect = lower value 1 | locus YBR231C, strain swc5, stronger effect = lower value 0.964 | locus YBR279W, strain paf1, stronger effect = lower value 0.944 | locus YCL011C, strain gbp2, stronger effect = lower value 0.956 | locus YCL016C, strain dcc1, stronger effect = lower value 0.978 | locus YCL029C, strain bik1, stronger effect = lower value 1.02 | locus YCL061C, strain MRC1, stronger effect = lower value 0.987 | locus YCL069W, strain vba3, stronger effect = lower value 0.978 | locus YCR088W, strain abp1, stronger effect = lower value 0.965 | locus YDL005C, strain med2, stronger effect = lower value 0.967 | locus YDL035C, strain GPR1, stronger effect = lower value 1.01 | locus YDL040C, strain nat1, stronger effect = lower value 0.971 | locus YDL074C, strain BRE1, stronger effect = lower value 1.01 | locus YDL101C, strain DUN1, stronger effect = lower value 1.01 | locus YDL185W, strain tfp1, stronger effect = lower value 1.01 | locus YDL192W, strain arf1, stronger effect = lower value 1.02 | locus YDR001C, strain nth1, stronger effect = lower value 0.953 | locus YDR069C, strain doa4, stronger effect = lower value 1 | locus YDR101C, strain arx1, stronger effect = lower value 0.991 | locus YDR137W, strain rgp1, stronger effect = lower value 0.945 | locus YDR159W, strain sac3, stronger effect = lower value 0.971 | locus YDR162C, strain NBP2, stronger effect = lower value 1.02 | locus YDR195W, strain ref2 0.953 | locus YDR297W, strain sur2, stronger effect = lower value 0.971 | locus YDR318W, strain mcm21, stronger effect = lower value 1.02 | locus YDR334W, strain swr1, stronger effect = lower value 0.929 | locus YDR335W, strain msn5, stronger effect = lower value 0.964 | locus YDR388W, stronger effect = lower value 1.01 | locus YDR392W, strain spt3, stronger effect = lower value 0.917 | locus YDR502C, strain sam2, stronger effect = lower value 0.999 | locus YEL003W, strain gim4, stronger effect = lower value 0.956 | locus YEL037C, strain rad23, stronger effect = lower value 0.961 | locus YEL061C, strain CIN8 (second series), stronger effect = lower value 0.953 | locus YEL061C, strain CIN8, stronger effect = lower value 1 | locus YER015W, strain faa2, stronger effect = lower value 0.964 | locus YER016W, strain bim1, stronger effect = lower value 0.958 | locus YER110C, stronger effect = lower value 1.01 | locus YER111C, strain swi4, stronger effect = lower value 0.966 | locus YER155C, strain BEM2 (second series), stronger effect = lower value 0.97 | locus YER155C, strain BEM2, stronger effect = lower value 0.993 | locus YER167W, strain BCK2, stronger effect = lower value 0.995 | locus YFR010W, strain ubp6, stronger effect = lower value 0.96 | locus YGL078C, strain dbp3, stronger effect = lower value 1.03 | locus YGL086W, strain mad1, stronger effect = lower value 0.982 | locus YGL167C, strain pmr1, stronger effect = lower value 0.961 | locus YGL173C, strain kem1, stronger effect = lower value 0.957 | locus YGL227W, strain vid30, stronger effect = lower value 0.966 | locus YGL240W, strain doc1, stronger effect = lower value 0.971 | locus YGL248W, strain PDE1, stronger effect = lower value 1.01 | locus YGL253W, strain hxk2, stronger effect = lower value 0.974 | locus YGR135W, strain pre9, stronger effect = lower value 1.03 | locus YGR252W, strain gcn5, stronger effect = lower value 1.08 | locus YHR013C, strain ard1, stronger effect = lower value 0.947 | locus YHR027C, strain rpn1, stronger effect = lower value 0.979 | locus YHR030C, strain SLT2, stronger effect = lower value 1.01 and 1.04 | locus YHR079C, strain IRE1 (second series), stronger effect = lower value 1.01 | locus YHR079C, strain IRE1, stronger effect = lower value 1.03 | locus YHR094C, strain hxt1, stronger effect = lower value 1.01 | locus YHR129C, strain ARP1, stronger effect = lower value 1.01 | locus YHR142W, strain chs7, stronger effect = lower value 0.919 | locus YHR200W, strain rpn10, stronger effect = lower value 1.01 | locus YIL066C, strain RNR3, stronger effect = lower value 1.01 | locus YIL073C, strain SPO22, stronger effect = lower value 1.06 | locus YIL125W, strain kgd1, stronger effect = lower value 1.02 | locus YIR030C, strain dcg1, stronger effect = lower value 1 | locus YJL092W, strain hpr5, stronger effect = lower value 0.976 | locus YJL095W, strain BCK1 (second series), stronger effect = lower value 0.962 | locus YJL095W, strain BCK1, stronger effect = lower value 1.01 and 1.02 | locus YJL115W, strain asf1, stronger effect = lower value 0.95 | locus YJL129C, strain trk1, stronger effect = lower value 0.95 | locus YJL134W, strain LCB3, stronger effect = lower value 1.01 | locus YJL154C, strain vps35, stronger effect = lower value 0.953 | locus YJL164C, strain tpk1, stronger effect = lower value 0.969 | locus YJL166W, strain qcr8, stronger effect = lower value 0.953 | locus YJL168C, strain set2, stronger effect = lower value 0.999 | locus YJL187C, strain SWE1 (second series), stronger effect = lower value 1.01 | locus YJL187C, strain SWE1, stronger effect = lower value 0.977 | locus YJR043C, strain POL32, stronger effect = lower value 1.01 | locus YJR066W, strain TOR1, stronger effect = lower value 0.991

Source: PubChem BioAssay AID1159580 (chemical genetic matrix, 2015)
